{"source": "PubChem BioAssay AID1850", "about": "(Southern Research Specialized Biocontainment Screening …, 2009)", "note": "Where “and” joins values, the source holds several entries; their conditions need not be identical. Identical values can stand only once. In all, about 310,000 compounds went through this assay and about 1,000 (0.32%) were called active. The list is a sample of the results. Entries with a potency or affinity are not part of this list. A number with no mark means an inactive call. No rule for the calls is given here."}
{"assay": "Inhibition of PhoP regulon, Salmonella typhi GFP reporter cells, confirmation, 4 h (AID 1850);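 also: 0% = induced wells with vehicle and 100% = uninduced wells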", "details": "Salmonella Typhi PhoP-promoter GFP reporter, fluorescence, at 50 µM, hits give high values"}
{"smiles": "O=C(NNC(=O)c1nn(-c2ccc(F)cc2)ccc1=O)c1ccc(Cl)cc1", "inhibition": "1.15%"}
{"smiles": "CC1(CC(=O)N/N=C/c2cc(Br)c(O)cc2O)OCCO1", "inhibition": "-8.89%"}
{"smiles": "CC1(CC(=O)N/N=C/c2cc3c(cc2Br)OCO3)OCCO1", "inhibition": "5.58%"}
{"smiles": "CCN(C1CCCCC1)S(=O)(=O)c1c(C)n(C)c(=O)n(C)c1=O", "inhibition": "-2.91%"}
{"smiles": "CCOc1ccc(NC(=O)c2ccc(NC(=O)c3cn4c5c(c(N6CCN(C)CC6)c(F)cc5c3=O)OCC4C)cc2)cc1", "note": "(centres undefined)", "inhibition": "-0.94%"}
{"smiles": "Cc1c(-n2cc(C(=O)O)c(=O)c3cc(F)c(N4CCCC4)c(F)c32)c(=O)n(-c2ccccc2)n1C", "inhibition": "-2.73%"}
{"smiles": "CCOC(=O)c1cnc2cc(F)c(F)cc2c1N1CCN(C)CC1", "inhibition": "-5.38%"}
{"smiles": "CCn1cc(C(=O)O)c(=O)c2cc(F)c(N/N=C/c3ccccc3)cc21", "inhibition": "-3.82%"}
{"smiles": "CCOC(=O)C1CN(c2cc3c(cc2F)c(=O)c(C(=O)O)cn3CC)OC1C(=O)OCC", "note": "(centres undefined)", "inhibition": "-4.02%"}
{"smiles": "Cc1cc(C)c(NC(=O)c2cn3c4c(c(N5CCN(C)CC5)c(F)cc4c2=O)OCC3C)c(C)c1", "note": "(centres undefined)", "inhibition": "1.68%"}
{"smiles": "O=C(Nc1cccc(F)c1)OC(CN1CCCCC1)C(F)(F)F", "note": "(centres undefined)", "inhibition": "6.26%"}
{"smiles": "CC1(C)Cc2c(cnn2-c2ccc(F)cc2)C(NC(=O)CN2CCCCC2=O)C1", "note": "(centres undefined)", "inhibition": "-4.07%"}
{"smiles": "CCCNC(=S)N1CCN(C)CC1", "inhibition": "-12.9%"}
{"smiles": "CCOC(=O)c1ccc(Nc2nnc(C(C)(C)C)c(=O)[nH]2)cc1", "inhibition": "-2.27%"}
{"smiles": "Cc1ccc(C(=O)CSc2nnc(C(C)C)n2C)cc1C", "inhibition": "-9.07%"}
{"smiles": "O=C(c1ccc2nc(Cc3ccccc3F)oc2c1)N1CCCC1", "inhibition": "-15.9%"}
{"smiles": "C/C(=N\\OC(=O)c1c(-c2ccccc2Cl)noc1C)c1nccs1", "inhibition": "-7.14%"}
{"smiles": "COCCn1c(N)c(N(Cc2ccccc2)C(=O)c2oc3ccccc3c2C)c(=O)[nH]c1=O", "inhibition": "-2.04%"}
{"smiles": "CCOc1ccccc1N1CCN(C(=S)NCc2ccco2)CC1", "inhibition": "-6.16%"}
{"smiles": "CC(=O)c1cnc2nc(C(F)(F)F)nn2c1C", "inhibition": "-10.3%"}
{"smiles": "CCCCCCCCn1c2c(c(=N)c3c1CCC3)CCCC2", "inhibition": "-5.2%"}
{"smiles": "CCCn1c2c(c(=N)c3c1CCC3)CCC2", "inhibition": "-2.65%"}
{"smiles": "CCCCCCn1c2c(c(=N)c3c1CCC3)CCC2", "inhibition": "12%"}
{"smiles": "CCCCn1c2c(c(=N)c3c1CCC3)CCC2", "inhibition": "-3.76%"}
{"smiles": "CC(NC(=O)CNC(=O)c1sc2ccccc2c1Cl)c1ccc(S(N)(=O)=O)cc1", "note": "(centres undefined)", "inhibition": "3.29%"}
{"smiles": "CC1=CC(C)(C(Cl)Cl)C(C)=CC1=O", "note": "(centres undefined)", "inhibition": "-0.04%"}
{"smiles": "Cc1cc(C)c(NC(=O)CSc2nnc(CNC(=O)c3c(F)cccc3Cl)o2)c(C)c1", "inhibition": "1.72%"}
{"smiles": "CC(=O)N(C)C1=C(O)c2ccccc2C(=O)C1=O", "inhibition": "-5.54%"}
{"smiles": "CC(=O)C(C(C)=O)C1(O)C(=O)c2ccccc2C1=O", "inhibition": "-7.03%"}
{"smiles": "COc1ccc(CC(=O)Nc2ccc(S(=O)(=O)Nc3ncccn3)cc2)cc1", "inhibition": "-0.86%"}
{"smiles": "S=C(Nc1ccc(Cl)cc1)NC1CCN(Cc2ccccc2)CC1", "inhibition": "1.82%"}
{"smiles": "Fc1ccc(NC(=S)NC2CCN(Cc3ccccc3)CC2)cc1", "inhibition": "17.7%"}
{"smiles": "Cc1ccc(NC(=S)NC2CCN(Cc3ccccc3)CC2)cc1C", "inhibition": "7.22%"}
{"smiles": "S=C(Nc1ccccc1)NC1CCN(Cc2ccccc2)CC1", "inhibition": "2.12%"}
{"smiles": "COc1ccc(CSc2nnc(Cc3sc(-c4ccccc4)nc3-c3ccccc3)o2)cc1", "inhibition": "7.93%"}
{"smiles": "NS(=O)(=O)c1ccc(NC(=S)N2CCN(Cc3ccc4c(c3)OCO4)CC2)cc1", "inhibition": "3.73%"}
{"smiles": "CC1Oc2ccccc2N(CC(=O)Nc2ccccc2F)C1=O", "note": "(centres undefined)", "inhibition": "-6.46%"}
{"smiles": "Cc1cn(C2OC(COC(=O)c3ccccc3)C(O)C2O)c(=O)[nH]c1=O", "note": "(centres undefined)", "inhibition": "-7.25%"}
{"smiles": "COc1cc([N+](=O)[O-])ccc1NC(=O)CSc1nnc(C)c(C)n1", "inhibition": "13.2%"}
{"smiles": "CSc1ccc(/C=C/C(=O)NC(=O)c2ccccc2O)cc1", "inhibition": "13.3%"}
{"smiles": "c1ccc2c(-c3cc(C4CCNCC4)[nH]n3)cccc2c1", "inhibition": "-4.64%"}
{"smiles": "Clc1ccc(-c2cc(C3CCNCC3)[nH]n2)cc1", "inhibition": "13.5%"}
{"smiles": "CCOc1cccc(-c2c(C(=O)N/N=C(\\C)c3ccncc3)nnn2-c2nonc2N)c1", "inhibition": "0%"}
{"smiles": "COc1ccc(CN2CCNC(=O)C2CC(=O)N(C)Cc2ccon2)c(OC)c1", "note": "(centres undefined)", "inhibition": "-0.06%"}
{"smiles": "CC1SC(c2ccc(F)cc2)N(CCc2ccccc2)C1=O", "note": "(centres undefined)", "inhibition": "11.2%"}
{"smiles": "O=C(COc1ccccc1Br)c1ccc(O)cc1O", "inhibition": "-2.5%"}
{"smiles": "N=c1c(C(=O)NCc2ccco2)cc2c(=O)n3ccccc3nc2n1CC1CCCO1", "note": "(centres undefined)", "inhibition": "-2.9%"}
{"smiles": "Cc1ccc(CNC(=O)c2cc3c(s2)CS(=O)(=O)C3)cc1", "inhibition": "-3.03%"}
{"smiles": "CSc1nc2ccc(Br)cc2[nH]1", "inhibition": "2.46%"}
{"smiles": "Clc1cc2nc(-c3cccnc3Cl)[nH]c2cc1Cl", "inhibition": "-3.66%"}
{"smiles": "Cn1c(=O)oc2cc(S(=O)(=O)Nc3ccccc3O)ccc21", "inhibition": "-2.19%"}
{"smiles": "Cc1cc(OCCCN2CCCC2)ccc1Cl", "inhibition": "1.13%"}
{"smiles": "Cc1cc(OCCN2CCOCC2)ccc1Cl", "inhibition": "-0.55%"}
{"smiles": "CN1CCN(CCOc2ccc(Cl)c(Cl)c2)CC1", "inhibition": "8.06%"}
{"smiles": "Clc1ccc(OCCN2CCCCC2)cc1Cl", "inhibition": "15%"}
{"smiles": "CCCn1c2ccccc2c2nnc(SCC(=O)Nc3ncccn3)nc21", "inhibition": "1.55%"}
{"smiles": "CN(C)CCCn1c2c(c(SCC(=O)Nc3nccs3)nc1=O)CCC2", "inhibition": "-3.03%"}
{"smiles": "O=C(Nc1cccc(Cl)c1)N1CCN(c2ncccn2)CC1", "inhibition": "8.55%"}
{"smiles": "COc1ccc(CC(=O)NCC(=O)N/N=C/c2ccc(C)o2)cc1", "inhibition": "-9.36%"}
{"smiles": "C=CCNC(=S)NCc1cccnc1", "inhibition": "-7.66%"}
{"smiles": "O=C(NNC(=O)C1CCCCC1)c1ccc(Br)cc1", "inhibition": "-2.98%"}
{"smiles": "C/C(=N\\NC(=O)c1cc(Br)ccc1O)c1ccccn1", "inhibition": "1.41%"}
{"smiles": "C/C(=N\\NC(=O)c1ccccn1)c1ccc(Cl)cc1", "inhibition": "0.75%"}
{"smiles": "C/C(=N\\NC(=O)c1ccc(Cl)c(Cl)c1)c1ccccn1", "inhibition": "3.95%"}
{"smiles": "C/C(=N\\NC(=O)c1ccc(F)cc1)c1ccccn1", "inhibition": "-3.7%"}
{"smiles": "COc1ccc(CCN2CC(C(=O)NCCc3ccccc3C)CCC2=O)cc1", "note": "(centres undefined)", "inhibition": "0.24%"}
{"smiles": "COc1cc(Br)cc(/C=N/NC(=O)Cc2ccccc2)c1O", "inhibition": "5.08%"}
{"smiles": "Oc1c(C=NCc2ccc(F)cc2)[nH]c2ccc(Br)c(Cl)c12", "inhibition": "-22.5%"}
{"smiles": "Oc1cccc(/C=N/N=C/c2cccc(O)c2O)c1O", "inhibition": "21.8%"}
{"smiles": "Oc1cccc(C=NCc2ccccc2)c1", "inhibition": "-11.2%"}
{"smiles": "O/N=C/c1cc(Br)ccc1OCc1ccc(F)cc1", "inhibition": "3.46%"}
{"smiles": "O=C(Cc1ccccc1)N/N=C/c1cc(Br)cc(Br)c1O", "inhibition": "6.54%"}
{"smiles": "CN(/N=C/c1cc(Br)cc(Br)c1O)c1ccccc1", "inhibition": "2.46%"}
{"smiles": "Oc1c(Br)cc(Br)cc1/C=N/N1CCN(Cc2ccccc2)CC1", "inhibition": "-8.57%"}
{"smiles": "CCN(CC)CC(C)CNC(=O)CC(C(=O)N1CCc2ccccc21)n1ccnc1", "note": "(centres undefined)", "inhibition": "-1.96%"}
{"smiles": "CC1(C)C2(C#N)C(N)=NC3(OCCO3)C12C#N", "note": "(centres undefined)", "inhibition": "4.42%"}
{"smiles": "Cc1ccc(S(=O)(=O)N(C)c2ccc(N)cc2)cc1", "inhibition": "8.98%"}
{"smiles": "Cc1ccc2nc(SCc3nc4cc(Cl)ccc4c(=O)[nH]3)[nH]c2c1", "inhibition": "-3.53%"}
{"smiles": "COc1cccc(C2C(=O)N(C3CCCCC3)CC(=O)N2Cc2ccc(F)cc2)c1", "note": "(centres undefined)", "inhibition": "-2.24%"}
{"smiles": "CC[N+](C)(C)CC/C=C1/c2ccccc2Sc2ccc(Cl)cc21", "inhibition": "5.02%"}
{"smiles": "OCCN1CCN(CC/C=C2/c3ccccc3Sc3ccc(C(F)(F)F)cc32)CC1", "inhibition": "-0.41%"}
{"smiles": "CN1CCN(CC/C=C2/c3ccccc3Sc3ccc(S(=O)(=O)N(C)C)cc32)CC1", "inhibition": "3.38%"}
{"smiles": "OCCN1CCN(CC/C=C2/c3ccccc3Sc3ccc(Cl)cc32)CC1", "inhibition": "5.06%"}
{"smiles": "CN1CCN(CCC=C2c3ccccc3Sc3ccc(S(=O)(=O)N(C)C)cc32)CC1", "inhibition": "-2.21%"}
{"smiles": "C[N+](C)(C)CC/C=C1/c2ccccc2CSc2ccccc21", "inhibition": "-7.79%"}
{"smiles": "O=C1[C@@H]2Cc3c([nH]c4ccccc34)C(c3ccc(Cl)cc3)N2C(=O)CN1CCO", "note": "(some centres undefined)", "inhibition": "3.36%"}
{"smiles": "CC(=O)NC(=S)Nc1ccccc1N1CCCCC1", "inhibition": "-7.09%"}
{"smiles": "COc1ccc(-c2nnc(-c3ccccc3O)o2)cc1", "inhibition": "3.32%"}
{"smiles": "CCC(C(=O)N1CCCCCC1)n1nc(C)n2c(cc3occc32)c1=O", "note": "(centres undefined)", "inhibition": "-32.5%"}
{"smiles": "CS(=O)(=O)N(CC(=O)Nc1ccccc1C(=O)NCc1ccco1)c1ccc2c(c1)OCCO2", "inhibition": "-8.68%"}
{"smiles": "Cc1c(C(=O)N2CCOCC2)sc2ncn(CC(=O)N3CCC(C)CC3)c(=O)c12", "inhibition": "0.7%"}
{"smiles": "Clc1ccc(COC(Cn2ccnc2)c2ccc(Cl)cc2Cl)cc1", "note": "(centres undefined)", "inhibition": "-0.54%"}
{"smiles": "Clc1ccc(COC(Cn2ccnc2)c2ccc(Cl)cc2Cl)c(Cl)c1", "note": "(centres undefined)", "inhibition": "-1.14% and 1.85%"}
{"smiles": "Cn1ccsc1=NC(=O)c1ccc(S(=O)(=O)C(F)F)cc1", "inhibition": "2.31%"}
{"smiles": "CCOc1ccccc1-c1nc(-c2ccc(NC(=O)Cc3ccccc3OC)cc2)no1", "inhibition": "1.73% and -10.4%"}
{"smiles": "O=C(C[n+]1ccn(-c2ccccc2)c1)c1ccc([N+](=O)[O-])cc1", "inhibition": "4.4%"}
{"smiles": "C[n+]1ccn(CC(=O)c2ccc(Cl)cc2)c1", "inhibition": "-7.58%"}
{"smiles": "O=C(Cn1cc[n+](CC(=O)c2ccccc2)c1)c1ccccc1", "inhibition": "18.8%"}
{"smiles": "O=C(Cn1c[n+](CC(=O)c2ccc([N+](=O)[O-])cc2)cn1)c1ccc([N+](=O)[O-])cc1", "inhibition": "7.72% and 18.6%"}
